Screening results from PubChem.
In the library only some 5.4% were active in any assay of this set; here they are far more common.
rCAG binder – r(CAG) repeat RNA binding. TO-PRO-1 dye displacement fluorescence. inhibition, % at 3 µM. actives 1.3% (n = 370,000). AID 651821;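 active = inhibition above the plate cutoff, the mean of all test compounds on that plate plus 3 SD, cut at about 35% in these data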;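 also: 0% = DMSO alone and 100% = 100 µM mitoxantrone as full dye displacement; higher means more dye released from RNA so lower well fluorescence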
aDG glyco up – alpha-DG glycosylation activation; AID 624168; Pro5-aDG cells, alpha-DG glycosylation AlphaScreen (IIH6); 0% Pro5, 100% B10-LARGE cell signal; activation, % at 10 µM; actives 0.22% (n = 360,000);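 active = activation of at least 8% versus controls, or a plate z-score of at least 8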;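 also: Pro5 are CHO cells carrying HIG-tagged alpha-DG that lacks glycosylation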
A3A deaminase – inhibitors of human APOBEC3A DNA deaminase | AID 493011 | inhibition, % at 20 µM | actives 0.41% (n = 330,000) | P31941 | recombinant A3A, FAM/TAMRA ssDNA deamination fluorescence;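 active = at least 40% inhibition at 20 µM here, with at most 30% in a related deaminase screen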;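 also: plate controls were A3A with DMSO for no effect and wells lacking A3A enzyme for full effect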
Target sequence (P31941 whole entry, looked up): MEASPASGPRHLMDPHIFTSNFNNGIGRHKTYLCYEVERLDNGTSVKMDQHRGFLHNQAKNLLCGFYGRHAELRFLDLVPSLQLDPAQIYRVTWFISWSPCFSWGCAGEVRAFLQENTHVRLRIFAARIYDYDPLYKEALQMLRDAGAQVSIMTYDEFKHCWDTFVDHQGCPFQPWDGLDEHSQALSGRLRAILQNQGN
PHOSPHO1 block – inhibitors of human PHOSPHO1 phosphatase. Q8TCT1. recombinant PHOSPHO1, absorbance phosphatase assay. inhibition, % at 13.3 µM. actives 1.1% (n = 290,000). AID 1565; in the data active = inhibition above about 60%
ALR inh – human ALR oxidase inhibition via reduced H2O2; purified ALR, DTT oxidation, H2O2 HRP-luminol luminescence; actives 3.8% (n = 290,000); P55789; inhibition, % (concentration not given with the values);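 active = mean replicate inhibition above about 79%, with every replicate also reaching it, limit read from the data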
Target sequence (P55789 whole entry, looked up): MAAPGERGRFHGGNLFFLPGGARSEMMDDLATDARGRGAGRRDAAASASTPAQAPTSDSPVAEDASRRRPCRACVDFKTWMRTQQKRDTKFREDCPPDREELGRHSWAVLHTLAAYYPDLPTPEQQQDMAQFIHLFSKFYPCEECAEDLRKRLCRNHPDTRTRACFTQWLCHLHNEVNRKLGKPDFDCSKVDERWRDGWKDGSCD
APOBEC3G inh – APOBEC3G (human) deaminase inhibition; Q9HC16; recombinant A3G, ssDNA deamination FAM/TAMRA fluorescence; inhibition, % at 20 µM; actives 0.28% (n = 330,000); AID 493012;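 active = inhibition of at least 40% at 20 µM, with no more than 30% in the related APOBEC3A deaminase screen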;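 also: plate controls were DMSO wells with A3G for no effect and wells lacking A3G enzyme for full effect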
A3A conf – APOBEC3A (human) deaminase inhibition, confirmed | shares compounds with A3A deaminase | recombinant A3A, ssDNA deaminase UDG fluorescence assay | inhibition, % at 20 µM | actives 63% (n = 1,400);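 active = inhibition reaching a set limit, 80% of the first screen's cutoff, at 20 µM in any replicate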;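 also: plate controls were DMSO wells with A3A for no effect and wells lacking A3A enzyme for full effect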
UDG A3A counter – UDG inhibition in APOBEC3A counter-screen; shares compounds with A3A deaminase; 1,000 tested, under 10 active; AID 504714; UDG counterscreen, FAM/TAMRA uracil oligo fluorescence; inhibition, % at 20 µM; call rule not given here
An asterisk follows results filed as active; u = inconclusive; x = not tested or not shown.

SMILES | rCAG binder | aDG glyco up | A3A deaminase | PHOSPHO1 block | ALR inh | APOBEC3G inh | A3A conf | UDG A3A counter
Cc1cc(C(=O)N/N=C/c2c(CO)cnc(C)c2O)c2ccccc2n1 | -4 | 0 | 1 | 14 | 42 | -4 | x | x
Cc1nn(C(C)C(=O)Nc2ccc(Cl)cn2)c(C)c1[N+](=O)[O-] (configuration not stated) | -3 | 0 | 52* | 46 | 8 | -1 | 9 | 0
C/C(=N\NC(=O)c1ccc(F)cc1)c1ccccn1 | -2 | 0 | -2 | 37 | 0 | -7 | x | x
CC(C)n1c(SCC(=O)Nc2nncs2)nnc1-c1ccco1 | x | x | 66* | 18 | 3 | 23 | 53* | -2
COc1ccc(N=C2NC(=O)/C(=C\c3ccco3)S2)cc1 | 17 | 0 | 64* | -5 | 4 | 26 | 36* | -2
CCCCNC(=O)C[C@H]1C[C@@]2(C(=O)OC)C(=C[C@H](C3CCCC3)O[C@@H]2C)N(Cc2ccco2)C1=O | -3 | x | x | x | x | x | x | x
Cc1ccccc1N(CC(=O)Nc1ccc(F)cc1)S(C)(=O)=O | 0 | 0 | -1 | -18 | -5 | -3 | x | x
COc1ccc(/C=C2\C(=O)NCC(=O)N2C)cc1 | 1 | 0 | 52* | 18 | x | 14 | 75* | -3
COc1cc(/C=C2/SC(=S)NC2=O)ccc1OS(=O)(=O)c1ccc(C)cc1 | x | 0 | 1 | -29 | 11 | -4 | x | x
CC(C)(C)N(NC(=O)Nc1ccc(Cl)c(Cl)c1)C(=O)c1ccccc1 | 12 | 0 | 40* | 22 | 5 | 1 | 3 | x
CC[n+]1ccc(/C=C2\Sc3ccccc3N2CCCS(=O)(=O)[O-])c2ccccc21 | -5 | 0 | 83* | 19 | -3 | 24 | 92* | 4
CCN(CC)C(=O)Cn1cc(SCC(=O)NC)c2ccccc21 | -4 | 0 | 83* | -5 | -5 | 11 | 1 | x
Cc1ccc(OCC(O)CNC2CCCC2)c(C)c1 (configuration not stated) | 1 | 0 | -3 | x | 32 | -8 | x | x
CN(C)c1ccc(N=Nc2ccc(C(=O)O)cc2)cc1 | 5 | 0 | 64* | 35 | 1 | 25 | 54* | 1
CSc1nc2ccc(NC(=O)c3ccc(=O)[nH]c3)cc2s1 | 1 | 0 | 42* | 8 | -5 | 3 | 23 | x
COC(=O)[C@]12C[C@H](CC(=O)N3CCN(C(=O)c4ccco4)CC3)C(=O)N(Cc3ccc4c(c3)OCO4)C1=C[C@H](COCc1ccccc1)O[C@@H]2C | 6 | x | x | x | x | x | x | x
CCOc1c(C=C(C#N)C#N)c2ccccc2n1CC | 20 | 0 | 42* | 1 | 99* | -1 | -7 | -4
CC(Cc1ccccc1)N1CCCC1=O (configuration not stated) | 4 | 0 | x | x | x | x | x | x
CCN(CC(=O)Nc1c(F)cccc1F)C(=O)c1cccc(S(=O)(=O)N2CCCc3ccccc32)c1 | 3 | 0 | x | x | x | x | x | x
Cc1ccccc1CSCC(=O)Nc1ccccc1Br | -5 | 0 | 72* | 24 | -2 | 16 | 11 | x
Cc1c(Cl)cccc1NC(=O)CNC(=O)c1ccc2c(c1)OCCO2 | 0 | 0 | 51* | x | -9 | 9 | 41* | 2
CCOc1cc(N2CCOCC2)c(OCC)cc1NS(=O)(=O)c1cc(NC(C)=O)ccc1OC | 2 | 0 | 46* | 19 | 12 | 6 | 20* | -3
COc1ccc(-c2ccc(C(=O)Nc3cccc(C(F)(F)F)c3)c3occc23)c(C)c1 | 6 | 1 | x | x | x | x | x | x
O=C(NC(=S)Nc1ccc(Cl)c(C(=O)O)c1)c1ccco1 | 0 | 0 | -2 | -13 | 19 | -3 | x | x
Cc1ccc(C)c(OCCC(=O)OCC(=O)N2c3ccccc3NC(=O)C2(C)C)c1 | 3 | 0 | 52* | x | -2 | 20 | 56* | 3
SMILES | rCAG binder | aDG glyco up | A3A deaminase | PHOSPHO1 block | ALR inh | APOBEC3G inh | A3A conf | UDG A3A counter
Cn1cnc(C(=O)N2CCN(C(=O)OC(C)(C)C)CC2)c1C(=O)N1CCN(C(=O)OC(C)(C)C)CC1 | -13 | 0 | 46* | x | 3 | 8 | 64* | 0
COC(=O)c1ccc(CSc2nnc(SCc3ccc(C(=O)OC)o3)s2)o1 | 6 | 0 | 4 | 54 | u | 7 | x | x
Cc1ccc2[nH]cc(/C=C/c3cc[n+](C)cc3)c2c1 | -351 | 0 | 49* | -29 | 98* | -14 | 67* | -8
O=C(CSc1ccc(-c2ccncc2)nn1)N1CCCCC1 | 0 | 0 | 102* | -20 | -16 | -2 | 4 | 6
CN(C)S(=O)(=O)c1ccc(N2CCCC2)c(C(=O)Nc2ccc(F)cc2F)c1 | -1 | 0 | 41* | x | -4 | 3 | 1 | x
COC(=O)C1CCN(S(=O)(=O)CCNC(=O)c2ccccc2)CC1 | 2 | 0 | x | x | x | x | x | x
COC(=O)[C@@H]1N=C(c2ccc(OC)cc2)O[C@]12C(=O)N(Cc1cn(-c3ccccc3)nn1)c1cccc(Cl)c12 | 11 | x | x | x | x | x | x | x
COc1ccc(N=Nc2[nH]c3ccc(C)cc3c2O)cc1 | 12 | 0 | 75* | -7 | -9 | 21 | 52* | 0
Cc1ccc(C)c(NC(=O)c2ncn[nH]2)c1 | 0 | 0 | 45* | 10 | 7 | 12 | 41* | -1
Nc1[nH]c(C(=O)c2ccccc2)c(-c2ccccc2[N+](=O)[O-])c1C(=O)NCCc1c[nH]c2ccccc12 | 15 | x | x | x | x | x | x | x
O=C(O)c1cc(Cl)c2c(c1)OCO2 | 3 | 0 | 43* | 10 | x | 8 | 27 | x
CC1=CC(=O)c2ccccc2C1=O | 2 | 0 | -1 | -6 | -75 | -6 | x | x
O=C(CN1C(=O)c2ccc([N+](=O)[O-])cc2C1=O)NCc1ccco1 | 1 | 0 | -5 | 1 | -26 | -14 | x | x
CC(C)C[C@H](NC(=O)c1ccccc1)C(=O)N1CCC[C@H]1C(=O)NCc1ccccc1 | 1 | x | x | x | x | x | x | x
CCn1c(C)[n+](CCOC(C)=O)c2cc(Cl)c(Cl)cc21 | -1 | 0 | 63* | 17 | x | 22 | 78* | -4
COc1ccc(C(=O)OCC[N+]2(C)CCCCC2)cc1 | -1 | 0 | 64* | -20 | x | 12 | 78* | -3
COc1cccc(-n2nnnc2SCC(=O)Nc2cccc(NC(C)=O)c2)c1 | 3 | 0 | -4 | 4 | 0 | -6 | x | x
COc1ccc(N(Cc2cc3cc(C)ccc3[nH]c2=O)C(C)=O)cc1 | -4 | 0 | 47* | 52 | 0 | -4 | -3 | 0
